What is called inhibition is the change of the read-out against control, counted positive when it falls.

Unmarked numbers belong to inactive results. How the calls were made is not given here.

For this assay, the target named is Pantothenate synthetase (Mycobacterium tuberculosis (strain ATCC 25618 / H37Rv)) (UniProt P9WIL5). Kind of assay: Recombinant Mtb pantothenate synthetase (PanC) inhibitors, coupled enzyme, confirmatory (AID 375).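 Further: 0% = full reaction with vehicle and 100% = no enzyme background.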 Conditions: coupled enzyme assay; at 10 µM, active compounds read high.
Chain of Pantothenate synthetase (Mycobacterium tuberculosis (strain ATCC 25618 / H37Rv)) (P9WIL5 whole entry, looked up): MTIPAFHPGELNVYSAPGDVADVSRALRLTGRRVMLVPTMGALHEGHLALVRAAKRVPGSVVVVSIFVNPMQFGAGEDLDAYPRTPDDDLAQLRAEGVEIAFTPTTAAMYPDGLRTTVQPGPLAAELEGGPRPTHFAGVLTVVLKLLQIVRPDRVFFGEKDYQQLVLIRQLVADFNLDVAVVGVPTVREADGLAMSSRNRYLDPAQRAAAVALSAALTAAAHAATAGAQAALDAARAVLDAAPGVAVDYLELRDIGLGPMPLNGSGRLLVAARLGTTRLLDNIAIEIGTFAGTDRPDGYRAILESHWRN
As to `Cc1c(C(=O)N2CCN(c3ccccc3)CC2)sc2ncnc(N3CCN(c4ccccc4)CC3)c12`, the inhibition was 0%.

As for `CCNc1nc(NCC)n2c(SCc3nc4ccccc4c(=O)[nH]3)nnc2n1`, the inhibition is 1%. On to `Cc1ccc2nc3c(cc2c1)CN(Cc1ccco1)C(=NCC1CCCO1)S3` (stereo not given), for which the inhibition was 0%.

For `CCOC(=O)N1CCC(n2c(SCC(=O)NCc3ccco3)nc3ccsc3c2=O)CC1`, the inhibition is 0%. Consider `Cc1ccc2[nH]c(=O)c(CN(CCCO)S(=O)(=O)c3c(C)ccc4nsnc34)cc2c1`, for which the inhibition is 6%. With `O=C(CCc1ccc(S(=O)(=O)N2CCOCC2)cc1)NCCc1ccccn1` the figure was 0%; with `Fc1ccc(C(c2ccc(F)cc2)N2CCN(C/C=C/c3ccccc3)CC2)cc1`, 0%. For `COc1ccccc1OCc1ccc(C(=O)NC(C)(C)C)o1`, the inhibition was 2%.

For `COc1cc2c(cc1OC)C(c1cccnc1)CC(=O)N2` (stereo not given), the inhibition is 5%. With `COC(=O)c1cc(-c2c(C)nn(-c3ccccc3)c2C)n[nH]1` the figure was 0%. As to `COc1ccc(CN2C(=O)C(O)(CC(=O)c3c(C)n[nH]c3C)c3ccccc32)cc1OC` (stereo not given), the inhibition is 0%.

Consider `NC(=O)NC(=O)CSc1cccc(C(F)(F)F)c1`, for which the inhibition is 0%.

On to `COc1ccc(C)cc1S(=O)(=O)N1CCN(Cc2ccccc2)CC1`, for which the inhibition was 11%.

Turning to `CC1Cc2ccccc2N1S(=O)(=O)c1cccc(C(=O)OCC(=O)NC2CCS(=O)(=O)C2)c1` (stereo not given), the inhibition is 0%. For the compound `CS(=O)(=O)N(CC(=O)Nc1ccc2c(c1)OCCO2)Cc1ccccc1`, the inhibition was 2%. `COc1ccc(OC)c(-c2cc(C(=O)NCc3cccs3)no2)c1`: the inhibition is 0%.

As to `COc1ccc(NC(=O)N2CCC(c3nc(-c4cccs4)no3)CC2)cc1`, the inhibition was 0%. With `CCC(=O)N1CCc2cc(Br)cc(S(=O)(=O)C3(C(=O)OC)CC3)c21` the figure was 0%. With `CCC1CCc2c(sc3ncnc(N4CCOCC4)c23)C1` (stereo not given) the figure was 0%; with `CCN(CC)S(=O)(=O)c1ccc2c(c1)nc(SCn1nnc3ccccc3c1=O)n2CC`, 0%.

Regarding `COc1ccc(CNC(=O)c2cnc3n(c2=O)CCS3)cc1`, the inhibition was 0%. Under `COCCN1C(=O)c2oc3c(C)cc(C)cc3c(=O)c2C1c1cccc(O)c1` (stereo not given) stands 5%; under `CC(C)(C)c1cc(NS(=O)(=O)c2ccc3c(c2)OCCO3)on1`, 0%; under `S=C(c1cccs1)N1CCCC1`, 0%. With `COc1nc2ccc(C)cc2cc1-c1noc(-c2cccnc2)n1` the figure was 4%; with `CCOc1cc(C(=O)Nc2ccon2)cc(OCC)c1OCC`, 8%. With `Cc1ccc(Cn2nnc3c(=O)n(CC(=O)NCC4CCCO4)cnc32)cc1` (stereo not given) the figure was 0%; with `Cc1cc(NC(=O)c2ccc(Cl)cc2)no1`, 0%.

Consider `COC(=O)c1ccccc1NC(=O)N1CCCC1`, for which the inhibition is 0%. With `Cc1cccc(NC(=O)c2oc3c(c2C)C(=O)CC(C)(C)C3)n1` the figure was 9%; with `COc1cc(CC(=O)Nc2ncc(C)s2)cc(OC)c1OC`, 0%. Under `CN(C)C(=O)C12CCC(C)(c3nc4ccccc4nc31)C2(C)C` (stereo not given) stands 4%. On to `CCOC(=O)c1cccc(NC(=O)CSc2nc3cccnc3n2C)c1`, for which the inhibition is 0%.

On to `Cn1cnc2c1c(=O)[nH]c(=O)n2C`, for which the inhibition is 0%. Under `CC(C)CCNC(=O)[C@H](CC(C)C)NC(=O)[C@H]1O[C@@H]1C(=O)O` stands 0%; under `O=C(Nc1ccccc1C(=O)N1CCOCC1)C1COc2ccccc2O1` (stereo not given), 0%. As for `CCN(CC)c1ccc(NC(=O)c2nc3nc(C)cc(C(F)F)n3n2)cc1`, the inhibition is 0%. With `CCOCCCNC(=O)Cn1ncc2c(=O)oc3ccccc3c21` the figure was 0%; with `c1ccc(CCNc2ccc3nncn3n2)cc1`, 2%. Under `O=C(c1ccco1)c1nnn(Cc2ccccc2)c1-c1ccccc1` stands 1%.

The record behind these values is PubChem BioAssay.
